Experimental data: the supplement of paper PMC10849652
Targets with a hit are over-represented here; the source holds about 7,900 in all. About 0.6% of all pairs of compound and target were hits.

Assays:
Experiment in all cases: log2 fold change, soluble protein after heating vs DMSO (PISA); higher = thermal stabilisation; K562 cells, 10 uM, 30 min; active = over 0.2 and 3.5 SD of the protein, either way, in both replicates (recomputed)
saracatinib = compound: CN1CCN(CCOc2cc(OC3CCOCC3)c3c(Nc4c(Cl)ccc5c4OCO5)ncnc3c2)CC1 [saracatinib]
How it was run: (§1)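 For each measurement, 10 μM compound was applied for 30 min to K562 cells at 2×10^6 cells/mL. Aliquots were heated for 3 min across 48°C-58°C, pooled, and extracted in PBS with 0.5% NP-40 at 4°C; the supernatant after 21,000xg for 90 min was soluble protein. This was quantified by TMTpro 16plex LC-MS/MS with channel sums equalised, and thermal stability was reported relative to control samples from duplicates, on a log2 fold-change scale.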

sotrastaurin = compound: CN1CCN(c2nc(C3=C(c4c[nH]c5ccccc45)C(=O)NC3=O)c3ccccc3n2)CC1 [sotrastaurin]
How it was run: as §1

alvocidib = compound: CN1CC[C@H](c2c(O)cc(O)c3c(=O)cc(-c4ccccc4Cl)oc23)[C@H](O)C1 [alvocidib]
How it was run: as §1

Tubastatin A = compound: CN1CCc2c(c3ccccc3n2Cc2ccc(C(=O)NO)cc2)C1 [Tubastatin A]
How it was run: as §1

[1] = compound: CNC(=O)C1=CC=CC=C1NC2=NC(=NC=C2Cl)NC3=C(C=C(C=C3)N4CCOCC4)OC
How it was run: as §1

defactinib = compound: CNC(=O)c1ccc(Nc2ncc(C(F)(F)F)c(NCc3nccnc3N(C)S(C)(=O)=O)n2)cc1 [defactinib]
How it was run: as §1

rucaparib = compound: CNCc1ccc(-c2[nH]c3cc(F)cc4c3c2CCNC4=O)cc1 [rucaparib]
How it was run: as §1

[2] = compound: CNc1nc(-c2ccc3c(N)n[nH]c3c2)cc(N2C[C@@H](C(=O)NC3CCCCC3)CC[C@H]2C)n1
How it was run: as §1

encorafenib = compound: COC(=O)N[C@@H](C)CNc1nccc(-c2cn(C(C)C)nc2-c2cc(Cl)cc(NS(C)(=O)=O)c2F)n1 [encorafenib]
How it was run: as §1

[3] = compound: COC(=O)[C@H](CCSC)NC(=O)C1=C(C=C(C=C1)NC[C@H](CS)N)C2=CC=CC=C2
How it was run: as §1

[4] = compound: COC1=CC=C(C=C1)CN2C=CC3=C2C=C(C=C3)C(=O)NO
How it was run: as §1

filanesib = compound: CON(C)C(=O)N1N=C(c2cc(F)ccc2F)S[C@@]1(CCCN)c1ccccc1 [filanesib]
How it was run: as §1

zotarolimus = compound: CO[C@H]1C[C@@H]2CC[C@@H](C)[C@@](O)(O2)C(=O)C(=O)N2CCCC[C@H]2C(=O)O[C@H]([C@H](C)C[C@@H]2CC[C@H](n3cnnn3)[C@H](OC)C2)CC(=O)[C@H](C)/C=C(\C)[C@@H](O)[C@@H](OC)C(=O)[C@H](C)C[C@H](C)/C=C/C=C/C=C/1C [zotarolimus]
How it was run: as §1

idasanutlin = compound: COc1cc(C(=O)O)ccc1NC(=O)[C@@H]1N[C@@H](CC(C)(C)C)[C@](C#N)(c2ccc(Cl)cc2F)[C@H]1c1cccc(Cl)c1F [idasanutlin]
How it was run: as §1

alisertib = compound: COc1cc(Nc2ncc3c(n2)-c2ccc(Cl)cc2C(c2c(F)cccc2OC)=NC3)ccc1C(=O)O [alisertib]
How it was run: as §1

[5] = compound: COc1cc2nc(-c3cc(F)ccc3O)nc(N[C@@H]3CNC[C@H]3C(C)(C)O)c2cc1OC
How it was run: as §1

gefitinib = compound: COc1cc2ncnc(Nc3ccc(F)c(Cl)c3)c2cc1OCCCN1CCOCC1 [gefitinib]
How it was run: as §1

[6] = compound: COc1cccc2cc(-c3nc([C@H]4CC[C@H](C(=O)O)CC4)n4ncnc(N)c34)[nH]c12
How it was run: as §1

lapatinib = compound: CS(=O)(=O)CCNCc1ccc(-c2ccc3ncnc(Nc4ccc(OCc5cccc(F)c5)c(Cl)c4)c3c2)o1 [lapatinib]
How it was run: as §1

pictilisib = compound: CS(=O)(=O)N1CCN(Cc2cc3nc(-c4cccc5[nH]ncc45)nc(N4CCOCC4)c3s2)CC1 [pictilisib]
How it was run: as §1

Measured: log2 fold change

MDN1 (UniProt Q9NU22)
inactive: saracatinib -0.029 | sotrastaurin -0.035 | alvocidib -0.143 | Tubastatin A 0.033 | [1] -0.092 | defactinib -0.166 | rucaparib -0.067 | [2] 0.018 | encorafenib 0.018 | [3] -0.049 | [4] 0.066 | filanesib -0.095 | zotarolimus -0.002 | idasanutlin -0.058 | alisertib -0.056 | [5] -0.031 | gefitinib -0.003 | [6] 0.022 | lapatinib -0.005 | pictilisib 0.001

IRF3 (UniProt Q14653)
inactive: saracatinib 0.061 | sotrastaurin -0.043 | alvocidib -0.07 | Tubastatin A 0 | [1] 0.006 | defactinib -0.062 | rucaparib -0.057 | [2] -0.01 | encorafenib 0.014 | [3] -0.014 | [4] -0.075 | filanesib -0.141 | zotarolimus 0.021 | idasanutlin -0.073 | alisertib -0.085 | [5] -0.08 | gefitinib 0.011 | [6] 0.023 | lapatinib -0.003 | pictilisib 0.053

LONP2 (UniProt Q86WA8)
Chain of UniProt Q86WA8 (Q86WA8 whole entry, looked up): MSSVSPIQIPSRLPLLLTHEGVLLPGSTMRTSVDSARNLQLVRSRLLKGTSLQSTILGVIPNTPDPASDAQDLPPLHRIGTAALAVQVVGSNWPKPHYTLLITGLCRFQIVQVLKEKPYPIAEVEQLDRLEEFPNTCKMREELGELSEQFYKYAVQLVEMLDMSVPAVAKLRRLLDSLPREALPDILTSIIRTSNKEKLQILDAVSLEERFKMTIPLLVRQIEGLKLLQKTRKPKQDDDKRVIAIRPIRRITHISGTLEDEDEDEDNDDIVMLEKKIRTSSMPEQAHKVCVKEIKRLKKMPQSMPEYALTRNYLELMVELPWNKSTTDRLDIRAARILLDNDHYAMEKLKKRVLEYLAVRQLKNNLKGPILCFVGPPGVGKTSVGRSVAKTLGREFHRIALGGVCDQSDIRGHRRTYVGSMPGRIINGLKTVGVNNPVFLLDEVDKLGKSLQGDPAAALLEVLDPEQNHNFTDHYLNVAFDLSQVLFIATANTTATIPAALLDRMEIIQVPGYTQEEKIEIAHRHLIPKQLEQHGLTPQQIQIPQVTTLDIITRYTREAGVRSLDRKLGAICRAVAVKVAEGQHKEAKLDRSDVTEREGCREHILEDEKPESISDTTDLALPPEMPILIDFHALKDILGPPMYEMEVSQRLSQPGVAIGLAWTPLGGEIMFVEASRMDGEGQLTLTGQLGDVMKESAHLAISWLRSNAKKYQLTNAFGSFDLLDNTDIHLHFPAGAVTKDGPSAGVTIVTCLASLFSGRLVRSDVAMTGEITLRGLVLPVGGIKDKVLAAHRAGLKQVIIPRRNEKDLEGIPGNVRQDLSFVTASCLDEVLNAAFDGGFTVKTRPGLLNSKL
inactive: saracatinib 0.006 | sotrastaurin 0.003 | alvocidib -0.029 | Tubastatin A 0.135 | [1] 0 | defactinib -0.12 | rucaparib 0.067 | [2] -0.079 | encorafenib 0.13 | [3] 0.007 | [4] -0.002 | filanesib -0.019 | zotarolimus -0.02 | idasanutlin -0.177 | alisertib -0.115 | [5] 0.375 | gefitinib 0.129 | [6] 0.015 | lapatinib 0.1 | pictilisib -0.041

LEMD3 (UniProt Q9Y2U8)
Chain of UniProt Q9Y2U8 (Q9Y2U8 whole entry, looked up): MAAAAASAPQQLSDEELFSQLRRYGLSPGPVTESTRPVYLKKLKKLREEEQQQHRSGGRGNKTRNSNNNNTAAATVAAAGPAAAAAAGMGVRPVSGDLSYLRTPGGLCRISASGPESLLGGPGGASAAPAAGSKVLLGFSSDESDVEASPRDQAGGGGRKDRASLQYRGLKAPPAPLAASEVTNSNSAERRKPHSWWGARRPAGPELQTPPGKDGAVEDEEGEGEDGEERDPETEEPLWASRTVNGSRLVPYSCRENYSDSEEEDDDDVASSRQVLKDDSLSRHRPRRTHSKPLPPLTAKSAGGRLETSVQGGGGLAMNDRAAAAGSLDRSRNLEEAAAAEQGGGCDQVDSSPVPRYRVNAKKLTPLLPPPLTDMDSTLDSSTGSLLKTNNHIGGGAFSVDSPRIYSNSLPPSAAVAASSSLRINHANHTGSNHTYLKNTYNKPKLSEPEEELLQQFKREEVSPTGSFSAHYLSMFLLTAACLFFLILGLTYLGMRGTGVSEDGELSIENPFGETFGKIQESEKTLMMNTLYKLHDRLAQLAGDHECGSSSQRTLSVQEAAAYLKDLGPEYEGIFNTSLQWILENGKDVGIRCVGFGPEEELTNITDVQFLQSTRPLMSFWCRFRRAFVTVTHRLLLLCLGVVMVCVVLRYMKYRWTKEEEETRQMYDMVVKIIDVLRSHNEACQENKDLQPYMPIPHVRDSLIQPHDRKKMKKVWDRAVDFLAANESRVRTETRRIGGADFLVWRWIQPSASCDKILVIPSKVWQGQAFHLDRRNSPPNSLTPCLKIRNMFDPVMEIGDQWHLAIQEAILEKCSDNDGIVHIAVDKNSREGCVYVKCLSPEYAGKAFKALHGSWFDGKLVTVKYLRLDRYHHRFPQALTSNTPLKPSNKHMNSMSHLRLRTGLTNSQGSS
inactive: saracatinib -0.014 | sotrastaurin 0.013 | alvocidib -0.057 | Tubastatin A 0.062 | [1] 0.068 | defactinib -0.111 | rucaparib 0.027 | [2] 0.039 | encorafenib 0.026 | [3] -0.075 | [4] 0.036 | filanesib 0 | zotarolimus 0.107 | idasanutlin -0.023 | alisertib 0.073 | [5] -0.001 | gefitinib -0.013 | [6] 0.069 | lapatinib 0.044 | pictilisib 0.047

LPCAT3 (UniProt Q6P1A2)
Chain of UniProt Q6P1A2 (Q6P1A2 whole entry, looked up): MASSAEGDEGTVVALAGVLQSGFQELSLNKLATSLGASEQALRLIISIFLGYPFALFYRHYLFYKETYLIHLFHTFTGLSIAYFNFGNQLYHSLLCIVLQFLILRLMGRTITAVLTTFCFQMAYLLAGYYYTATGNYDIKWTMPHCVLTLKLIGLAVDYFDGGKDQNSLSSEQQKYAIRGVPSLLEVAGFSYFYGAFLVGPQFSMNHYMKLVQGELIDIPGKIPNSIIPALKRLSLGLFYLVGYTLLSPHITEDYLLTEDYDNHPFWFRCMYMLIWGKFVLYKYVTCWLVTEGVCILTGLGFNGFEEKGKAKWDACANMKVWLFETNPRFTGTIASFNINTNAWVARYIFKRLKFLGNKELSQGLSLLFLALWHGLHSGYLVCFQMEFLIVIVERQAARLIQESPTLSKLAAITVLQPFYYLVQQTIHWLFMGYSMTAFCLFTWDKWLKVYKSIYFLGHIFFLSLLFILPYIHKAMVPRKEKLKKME
inactive: saracatinib -0.048 | sotrastaurin -0.14 | alvocidib -0.002 | Tubastatin A 0 | [1] 0.093 | defactinib 0 | rucaparib -0.074 | [2] 0.138 | encorafenib -0.026 | [3] -0.021 | [4] -0.067 | zotarolimus -0.065 | idasanutlin -0.086 | alisertib -0.055 | [5] -0.117 | gefitinib -0.024 | [6] -0.017 | lapatinib 0.172 | pictilisib -0.011
active: filanesib -0.352

KPNA1 (UniProt P52294)
Chain of UniProt P52294 (P52294 whole entry, looked up): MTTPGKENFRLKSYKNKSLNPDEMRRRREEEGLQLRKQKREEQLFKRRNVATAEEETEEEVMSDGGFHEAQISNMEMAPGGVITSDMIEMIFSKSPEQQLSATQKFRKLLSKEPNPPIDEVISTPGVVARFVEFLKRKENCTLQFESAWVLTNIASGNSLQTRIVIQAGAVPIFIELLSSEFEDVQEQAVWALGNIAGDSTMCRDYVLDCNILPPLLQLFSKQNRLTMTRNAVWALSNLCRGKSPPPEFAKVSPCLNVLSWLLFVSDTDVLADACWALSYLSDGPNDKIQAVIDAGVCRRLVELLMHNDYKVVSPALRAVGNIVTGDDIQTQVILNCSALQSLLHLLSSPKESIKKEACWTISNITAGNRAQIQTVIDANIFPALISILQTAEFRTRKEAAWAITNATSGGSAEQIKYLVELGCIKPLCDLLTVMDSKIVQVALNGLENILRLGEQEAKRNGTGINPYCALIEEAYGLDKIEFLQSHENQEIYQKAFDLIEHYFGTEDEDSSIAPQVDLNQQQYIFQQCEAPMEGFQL
inactive: saracatinib -0.014 | sotrastaurin -0.174 | alvocidib -0.019 | Tubastatin A 0.021 | [1] 0.006 | defactinib -0.064 | rucaparib 0.151 | [2] -0.078 | encorafenib 0.197 | [3] 0 | [4] -0.115 | filanesib 0.072 | zotarolimus 0.065 | idasanutlin 0.019 | alisertib 0.078 | [5] 0.083 | gefitinib 0.011 | [6] -0.042 | lapatinib 0.01 | pictilisib 0.094

MAPKAPK3 (UniProt Q16644)
inactive: saracatinib 0.134 | sotrastaurin -0.117 | alvocidib 0.011 | Tubastatin A -0.077 | [1] 0.117 | defactinib -0.051 | rucaparib -0.023 | [2] 0.011 | encorafenib 0.106 | [3] -0.01 | [4] -0.146 | filanesib 0 | zotarolimus -0.034 | idasanutlin -0.088 | alisertib 0.018 | [5] 0.037 | gefitinib 0.27 | [6] 0.01 | lapatinib -0.065 | pictilisib 0.039

LIMD1 (UniProt Q9UGP4)
inactive: saracatinib 0.074 | sotrastaurin -0.011 | alvocidib -0.03 | Tubastatin A -0.034 | [1] -0.029 | defactinib -0.03 | rucaparib -0.008 | [2] -0.01 | encorafenib 0.004 | [3] 0.004 | [4] 0.027 | filanesib -0.007 | zotarolimus 0.028 | idasanutlin 0.028 | alisertib -0.059 | [5] 0 | gefitinib -0.078 | [6] -0.01 | lapatinib 0.06 | pictilisib -0.043

KDM3B (UniProt Q7LBC6)
inactive: saracatinib 0.01 | sotrastaurin -0.089 | alvocidib -0.091 | Tubastatin A -0.01 | [1] 0.072 | defactinib -0.161 | rucaparib -0.058 | [2] -0.093 | encorafenib 0.054 | [3] -0.029 | [4] 0.01 | filanesib 0.001 | zotarolimus 0.033 | idasanutlin -0.026 | alisertib 0.021 | [5] 0.065 | gefitinib 0.008 | [6] -0.029 | lapatinib -0.014 | pictilisib 0.012

KRAS isoform 2 (UniProt P01116)
Chain of UniProt P01116 (P01116 whole entry, looked up): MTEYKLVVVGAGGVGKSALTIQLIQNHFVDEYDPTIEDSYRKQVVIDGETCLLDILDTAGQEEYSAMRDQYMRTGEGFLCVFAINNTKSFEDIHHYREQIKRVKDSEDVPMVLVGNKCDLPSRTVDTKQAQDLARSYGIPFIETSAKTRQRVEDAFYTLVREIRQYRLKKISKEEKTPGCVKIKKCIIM
inactive: saracatinib 0.039 | sotrastaurin 0.045 | alvocidib -0.062 | Tubastatin A -0.036 | [1] 0.027 | defactinib 0.013 | rucaparib -0.028 | [2] 0.011 | encorafenib 0.043 | [3] 0.02 | [4] 0.01 | filanesib 0.005 | zotarolimus -0.033 | idasanutlin 0.099 | alisertib 0.029 | [5] 0.037 | gefitinib 0.015 | [6] 0.033 | lapatinib -0.009 | pictilisib 0.046

KEAP1 (UniProt Q14145)
inactive: saracatinib -0.009 | sotrastaurin -0.119 | alvocidib 0.02 | Tubastatin A -0.035 | [1] 0.054 | defactinib -0.045 | rucaparib 0.116 | [2] -0.015 | encorafenib 0.059 | [3] -0.003 | [4] 0.005 | filanesib 0.028 | zotarolimus 0.036 | idasanutlin -0.019 | alisertib -0.018 | [5] 0.005 | gefitinib 0.03 | [6] -0.066 | lapatinib 0.007 | pictilisib -0.02

MAP1LC3B2 (UniProt A6NCE7)
inactive: saracatinib 0.016 | sotrastaurin -0.115 | alvocidib -0.063 | Tubastatin A 0.037 | [1] 0.026 | defactinib -0.015 | rucaparib 0.004 | [2] -0.015 | encorafenib 0.032 | [3] -0.048 | [4] -0.026 | filanesib -0.062 | zotarolimus 0.011 | idasanutlin -0.022 | alisertib -0.004 | [5] -0.032 | gefitinib -0.003 | [6] -0.035 | lapatinib -0.011 | pictilisib -0.004

LMNA (UniProt P02545)
Chain of UniProt P02545 (P02545 whole entry, looked up): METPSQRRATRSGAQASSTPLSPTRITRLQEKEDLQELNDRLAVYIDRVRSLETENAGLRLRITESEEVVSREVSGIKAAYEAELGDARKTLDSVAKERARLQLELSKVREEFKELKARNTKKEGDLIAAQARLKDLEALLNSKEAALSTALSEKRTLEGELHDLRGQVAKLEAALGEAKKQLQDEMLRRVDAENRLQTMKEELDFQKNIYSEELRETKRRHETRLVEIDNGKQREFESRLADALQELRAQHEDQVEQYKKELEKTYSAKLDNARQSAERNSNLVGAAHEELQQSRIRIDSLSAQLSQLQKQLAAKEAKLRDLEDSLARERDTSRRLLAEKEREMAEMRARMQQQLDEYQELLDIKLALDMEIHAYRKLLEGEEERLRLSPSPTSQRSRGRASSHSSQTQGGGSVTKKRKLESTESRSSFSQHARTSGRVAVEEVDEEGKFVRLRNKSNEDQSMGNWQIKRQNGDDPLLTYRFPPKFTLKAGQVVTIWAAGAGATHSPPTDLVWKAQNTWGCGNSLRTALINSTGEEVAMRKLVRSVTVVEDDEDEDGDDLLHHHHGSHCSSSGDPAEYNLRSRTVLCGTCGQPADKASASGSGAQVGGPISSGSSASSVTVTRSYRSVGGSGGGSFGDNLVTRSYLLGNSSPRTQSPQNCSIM
active: alvocidib -0.214
inactive: saracatinib 0.041 | sotrastaurin -0.083 | Tubastatin A -0.033 | [1] 0.003 | defactinib -0.121 | rucaparib -0.08 | [2] -0.138 | encorafenib -0.019 | [3] 0.042 | [4] -0.093 | filanesib 0.088 | zotarolimus 0.018 | idasanutlin 0.093 | alisertib 0.096 | [5] -0.112 | gefitinib -0.014 | [6] 0 | lapatinib 0.028 | pictilisib 0.008

MAP4 (UniProt E7EVA0)
inactive: saracatinib 0.03 | sotrastaurin -0.015 | alvocidib 0.127 | Tubastatin A 0.041 | [1] -0.059 | defactinib 0.099 | rucaparib 0.209 | [2] 0.043 | encorafenib 0.017 | [3] 0.032 | [4] -0.027 | filanesib 0.216 | zotarolimus -0.1 | idasanutlin 0.023 | alisertib -0.094 | [5] -0.134 | gefitinib 0.109 | [6] -0.024 | lapatinib 0.186 | pictilisib 0.019

MCU (UniProt Q8NE86)
Chain of UniProt Q8NE86 (Q8NE86 whole entry, looked up): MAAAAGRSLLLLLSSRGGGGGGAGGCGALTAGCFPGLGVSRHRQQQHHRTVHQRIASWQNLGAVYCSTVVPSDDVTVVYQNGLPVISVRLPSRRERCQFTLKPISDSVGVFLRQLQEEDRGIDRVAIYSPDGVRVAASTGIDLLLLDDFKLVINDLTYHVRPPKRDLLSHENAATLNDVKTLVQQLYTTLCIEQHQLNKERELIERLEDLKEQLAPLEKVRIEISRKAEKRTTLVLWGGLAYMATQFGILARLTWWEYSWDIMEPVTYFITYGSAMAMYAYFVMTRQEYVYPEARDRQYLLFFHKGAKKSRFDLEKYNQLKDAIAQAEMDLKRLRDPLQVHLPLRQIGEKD
inactive: saracatinib 0.039 | sotrastaurin -0.028 | alvocidib -0.08 | Tubastatin A 0.036 | [1] 0.013 | defactinib -0.043 | rucaparib -0.032 | [2] -0.014 | encorafenib -0.017 | [3] -0.032 | [4] -0.056 | filanesib -0.152 | zotarolimus 0.164 | idasanutlin -0.091 | alisertib -0.053 | [5] -0.053 | gefitinib -0.049 | [6] 0.054 | lapatinib -0.099 | pictilisib 0.09

IPO9 (UniProt Q96P70)
Chain of UniProt Q96P70 (Q96P70 whole entry, looked up): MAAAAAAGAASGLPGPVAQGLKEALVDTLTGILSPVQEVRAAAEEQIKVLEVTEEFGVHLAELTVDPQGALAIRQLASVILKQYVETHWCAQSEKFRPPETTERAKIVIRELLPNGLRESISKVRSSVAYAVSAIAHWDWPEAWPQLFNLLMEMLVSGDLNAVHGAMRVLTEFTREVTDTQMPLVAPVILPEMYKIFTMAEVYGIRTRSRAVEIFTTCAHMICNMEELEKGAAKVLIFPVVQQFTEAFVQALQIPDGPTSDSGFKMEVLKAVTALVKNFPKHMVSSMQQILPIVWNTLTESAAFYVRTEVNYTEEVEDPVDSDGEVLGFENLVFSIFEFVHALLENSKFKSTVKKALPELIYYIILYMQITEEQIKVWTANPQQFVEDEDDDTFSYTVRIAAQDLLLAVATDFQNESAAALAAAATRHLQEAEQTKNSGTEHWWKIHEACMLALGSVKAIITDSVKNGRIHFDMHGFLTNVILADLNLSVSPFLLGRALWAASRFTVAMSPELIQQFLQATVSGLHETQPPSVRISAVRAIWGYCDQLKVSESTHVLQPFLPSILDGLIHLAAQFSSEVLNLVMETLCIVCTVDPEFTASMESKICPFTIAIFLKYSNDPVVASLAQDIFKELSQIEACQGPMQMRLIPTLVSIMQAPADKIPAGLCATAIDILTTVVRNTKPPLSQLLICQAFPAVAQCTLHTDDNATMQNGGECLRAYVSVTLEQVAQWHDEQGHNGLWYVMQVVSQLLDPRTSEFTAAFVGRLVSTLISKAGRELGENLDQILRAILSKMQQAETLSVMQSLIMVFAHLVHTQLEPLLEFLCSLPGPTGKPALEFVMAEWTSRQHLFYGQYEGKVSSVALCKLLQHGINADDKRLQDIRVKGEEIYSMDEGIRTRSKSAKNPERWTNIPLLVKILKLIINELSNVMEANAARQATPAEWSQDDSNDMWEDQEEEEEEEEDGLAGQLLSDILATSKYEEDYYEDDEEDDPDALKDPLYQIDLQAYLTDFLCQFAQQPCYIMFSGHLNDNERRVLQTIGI
inactive: saracatinib 0.036 | sotrastaurin -0.13 | alvocidib -0.08 | Tubastatin A -0.02 | [1] 0.034 | defactinib -0.106 | rucaparib -0.051 | [2] -0.136 | encorafenib 0.056 | [3] 0 | [4] 0.014 | filanesib -0.005 | zotarolimus 0.052 | idasanutlin -0.089 | alisertib -0.016 | [5] -0.054 | gefitinib 0.088 | [6] 0.065 | lapatinib 0.011 | pictilisib 0.031
